Measurements from PubChem BioAssay (Tox21).
Records with an inconclusive call do not appear. Where a structure was tested more than once in an assay, its records may differ in their call. The source made the active and inactive calls. Unless noted, calls come from the whole dose curve.

Legend:
[1] = Nuclear factor erythroid 2-related factor 2/antioxidant responsive element (Nrf2/ARE) small molecule agonists: luciferase reporter gene qHTS assay in human keratinocytes (AID 1919969); note: nearly all actives have a fitted effect of over 35% in size; note: potency is the fitted concentration of half-maximal effect
[2] = target: KiSS-1 receptor (Homo sapiens) (UniProt Q969F8); experiment: Human kisspeptin (KISS1R) small molecule agonists, calcium flux assay in KISS1R-HEK293 cells (AID 1920064; active = well fitted activation curve with a large enough effect in the repeat runs)
KiSS-1 receptor (Homo sapiens), sequence (Q969F8 whole entry, looked up): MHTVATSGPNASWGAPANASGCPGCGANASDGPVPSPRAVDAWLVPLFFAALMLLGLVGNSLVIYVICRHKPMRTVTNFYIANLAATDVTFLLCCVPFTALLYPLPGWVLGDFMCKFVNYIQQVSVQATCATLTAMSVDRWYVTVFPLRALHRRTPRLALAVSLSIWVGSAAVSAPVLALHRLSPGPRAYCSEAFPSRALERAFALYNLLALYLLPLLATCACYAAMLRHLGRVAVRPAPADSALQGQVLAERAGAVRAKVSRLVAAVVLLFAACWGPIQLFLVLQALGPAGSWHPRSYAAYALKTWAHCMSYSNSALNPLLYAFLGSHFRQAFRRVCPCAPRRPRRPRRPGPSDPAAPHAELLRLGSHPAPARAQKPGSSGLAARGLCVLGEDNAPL
Outline: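 Measures KISS1R agonism through calcium-sensitive dye fluorescence in stably transfected HEK293 cells, read for 3 min after pin-tool compound delivery; 15-point titrations in triplicate.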

[3] = p53 small molecule agonists, cell-based qHTS assay with human liver microsomes (AID 1963577);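 note: p53 response element beta-lactamase reporter cells with liver microsomes plus NADPH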
Outline: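 p53RE-bla cells; 5 h settle, 37 C/5% CO2; cpd + HLM 0.5 mg/mL + NADPH 0.5 mg/mL (final); 16 h 37 C; LiveBLAzer 2 h RT dark; fluorescence readout.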

[4] = p53 small molecule agonists, cell-based qHTS assay with rat liver microsomes (AID 1963578)
Outline: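 Rat liver microsome activation: microsomes 0.5 mg/mL, NADPH 0.5 mg/mL final; p53RE-bla cells, 16 h 37 C; LiveBLAzer readout, 2 h RT dark.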

[5] = p53 small molecule agonists, cell-based qHTS assay with human liver microsomes: qHTS cell viability counter screen (AID 1963579); note: nearly all actives have a fitted effect of over 45% in size
Outline: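 Luminescent CellTiter-Glo read-out, 30 min at room temperature, gauged cytotoxicity in p53RE-bla cells exposed 16 h at 37 C to DMSO-dissolved compounds with metabolic activation by human liver microsomes and NADPH, each 0.5 mg/mL final.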

[6] = p53 small molecule agonists, cell-based qHTS assay with rat liver microsomes: qHTS cell viability counter screen (AID 1963580); note: nearly all actives have a fitted effect of over 45% in size
Outline: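 Viability is assessed in parallel with the p53 reporter read: HCT-116 p53RE-bla cells receive compounds plus rat microsomes and NADPH (0.5 mg/mL final apiece), incubate 16 h at 37 C, and then CellTiter-Glo luminescence is recorded.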

[7] = p53 small molecule agonists, cell-based qHTS assay: qHTS cell viability counter screen (AID 1963581); note: nearly all actives have a fitted effect of over 45% in size
Outline: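 In the same plates used for the p53 bla reporter, HCT-116 cells given compounds for 16 h at 37 C received CellTiter-Glo; luminescence was recorded 30 min later at room temperature.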

[8] = p53 small molecule agonists, cell-based qHTS assay (AID 1963582; active = well fitted activation curve with a large enough effect in the signal ratio in the repeat runs, not every such curve was filed as active; the % refers to the signal ratio)
Outline: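 Compounds are pin-transferred in DMSO onto p53RE-bla cells and incubated 16 h at 37 C. The B/G FRET beta-lactamase substrate is then applied for 2 h at RT and fluorescence recorded.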

[9] = target: 5-hydroxytryptamine receptor 2A (Homo sapiens) (UniProt P28223); experiment: 5-hydroxytryptamine receptor 2A (HTR2A) small molecule agonists, cell-based qHTS assay (AID 1963587); note: nearly all actives have a fitted effect of over 30% in size; note: potency is the fitted concentration of half-maximal effect
5-hydroxytryptamine receptor 2A (Homo sapiens), sequence (P28223 whole entry, looked up): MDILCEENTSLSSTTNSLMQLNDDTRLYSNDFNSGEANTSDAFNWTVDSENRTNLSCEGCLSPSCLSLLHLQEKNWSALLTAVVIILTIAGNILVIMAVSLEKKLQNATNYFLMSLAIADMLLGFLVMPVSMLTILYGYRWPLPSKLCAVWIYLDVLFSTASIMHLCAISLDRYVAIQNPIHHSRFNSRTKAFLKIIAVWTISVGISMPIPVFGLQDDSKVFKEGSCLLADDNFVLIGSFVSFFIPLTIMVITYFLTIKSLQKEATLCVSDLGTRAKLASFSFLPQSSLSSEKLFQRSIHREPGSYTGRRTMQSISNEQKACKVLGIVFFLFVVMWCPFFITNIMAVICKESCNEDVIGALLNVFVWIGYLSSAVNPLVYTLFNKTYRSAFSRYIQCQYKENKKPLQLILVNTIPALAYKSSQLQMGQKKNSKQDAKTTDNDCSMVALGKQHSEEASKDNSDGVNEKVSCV
Outline: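 CHO cells stably expressing human HTR2A, plated 18 h, loaded with calcium dye 1 h at 37 C. Agonist mode: compounds added and intracellular calcium fluorescence recorded kinetically for 2 min at 1 sec intervals.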

[10] = target: Muscarinic acetylcholine receptor M1 (Homo sapiens) (UniProt P11229); experiment: Cholinergic receptor muscarinic 1 (CHRM1) small molecule antagonists, cell-based qHTS assay (AID 1963588); note: nearly all actives have a fitted effect of over 40% in size
Muscarinic acetylcholine receptor M1 (Homo sapiens), sequence (P11229 whole entry, looked up): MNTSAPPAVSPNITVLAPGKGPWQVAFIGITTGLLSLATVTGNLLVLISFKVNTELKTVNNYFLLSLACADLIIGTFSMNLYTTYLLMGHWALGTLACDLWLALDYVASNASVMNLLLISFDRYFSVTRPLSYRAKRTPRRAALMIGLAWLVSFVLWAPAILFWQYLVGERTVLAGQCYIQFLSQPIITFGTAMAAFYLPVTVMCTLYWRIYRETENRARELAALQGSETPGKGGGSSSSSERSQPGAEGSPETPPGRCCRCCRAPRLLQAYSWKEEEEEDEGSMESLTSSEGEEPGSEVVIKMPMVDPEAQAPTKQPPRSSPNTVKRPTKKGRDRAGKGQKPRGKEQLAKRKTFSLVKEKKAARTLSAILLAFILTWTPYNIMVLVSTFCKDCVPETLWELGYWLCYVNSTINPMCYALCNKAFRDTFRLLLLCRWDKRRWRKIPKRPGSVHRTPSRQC
Outline: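 CHRM1-CHO calcium-flux assay, antagonist mode. Cells were seeded 18 h, dye-loaded 1 h at 37 C and given compound for 5 min at RT, then acetylcholine was added at 50nM. FDSS fluorescence was read 3 min; 15 concentrations, three runs.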

[11] = target: Muscarinic acetylcholine receptor M1 (Homo sapiens) (UniProt P11229); experiment: Cholinergic receptor muscarinic 1 (CHRM1) small molecule agonists, cell-based qHTS assay (AID 1963589); note: nearly all actives have a fitted effect of over 35% in size
Outline: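 Each compound was tested at 15 concentrations across three independent runs on dye-loaded CHO cells stably expressing human CHRM1, reading intracellular calcium fluorescence kinetically at 1 sec intervals.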

[12] = target: Beta-2 adrenergic receptor (Homo sapiens) (UniProt P07550); experiment: Adrenergic beta2 receptor (ADRB2) small molecule antagonists, cell-based qHTS assay (AID 1963592); note: series mostly up to about 92 µM; nearly all actives have a fitted effect of over 50% in size
Beta-2 adrenergic receptor (Homo sapiens), sequence (P07550 whole entry, looked up): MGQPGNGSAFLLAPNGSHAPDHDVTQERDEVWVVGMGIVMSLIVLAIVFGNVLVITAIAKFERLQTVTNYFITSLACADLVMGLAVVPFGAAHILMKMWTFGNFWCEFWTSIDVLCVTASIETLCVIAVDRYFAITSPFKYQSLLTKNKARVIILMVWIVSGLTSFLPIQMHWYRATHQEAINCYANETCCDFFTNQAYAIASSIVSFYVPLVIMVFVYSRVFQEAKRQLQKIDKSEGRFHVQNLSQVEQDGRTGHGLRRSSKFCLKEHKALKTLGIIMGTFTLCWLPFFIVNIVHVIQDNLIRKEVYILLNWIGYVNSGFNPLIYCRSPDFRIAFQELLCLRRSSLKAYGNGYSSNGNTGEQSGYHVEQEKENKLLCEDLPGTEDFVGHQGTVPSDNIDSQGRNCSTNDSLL
Outline: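 Cells (CHO, stable ADRB2 overexpression) incubated 18-20hr at 37C; compounds added from DMSO; agonist mix (1nM isoproterenol, 100uM IBMX, 25uM Ro-20-1724) added; 0.5hr RT; d2-cAMP and anti-cAMP-cryptate added; 1hr RT; 665/615 nm read.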

[13] = target: Beta-2 adrenergic receptor (Homo sapiens) (UniProt P07550); experiment: Adrenergic beta2 receptor (ADRB2) small molecule agonists, cell-based qHTS assay (AID 1963593);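 note: CHO cells stably overexpressing human ADRB2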
Outline: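 CHO cells stably over-expressing ADRB2 were plated overnight at 37C, then dosed with compounds plus a stimulation mix containing 100uM IBMX and 25uM Ro-20-1724 for 0.5hr at room temperature. cAMP was measured by HTRF competition, 1hr.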

[14] = target: D(2) dopamine receptor (Homo sapiens) (UniProt P14416); experiment: Dopamine D2 receptor (DRD2) small molecule agonists, cell-based qHTS assay (AID 1963594); note: nearly all actives have a fitted effect of over 35% in size
D(2) dopamine receptor (Homo sapiens), sequence (P14416 whole entry, looked up): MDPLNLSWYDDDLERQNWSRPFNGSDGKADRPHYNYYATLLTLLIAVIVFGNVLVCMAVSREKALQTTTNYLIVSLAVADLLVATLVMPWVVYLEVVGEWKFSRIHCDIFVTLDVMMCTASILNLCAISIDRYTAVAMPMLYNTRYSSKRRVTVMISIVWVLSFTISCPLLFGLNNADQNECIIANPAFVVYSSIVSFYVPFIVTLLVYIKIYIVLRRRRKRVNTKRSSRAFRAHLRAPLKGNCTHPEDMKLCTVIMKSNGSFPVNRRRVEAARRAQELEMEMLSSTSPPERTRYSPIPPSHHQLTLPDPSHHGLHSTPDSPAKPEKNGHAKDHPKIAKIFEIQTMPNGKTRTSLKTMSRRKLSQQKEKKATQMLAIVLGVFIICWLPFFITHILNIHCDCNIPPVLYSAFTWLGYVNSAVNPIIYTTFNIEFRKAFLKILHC
Outline: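 HEK293 cells stably expressing human DRD2, pre-treated with PDE inhibitor Ro20-1724 (0.1 mM final) and compound 10 min at room temperature, then stimulated with NKH477 (200nM […]) for 30 min. cAMP read by HTRF (665/620 nm).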

[15] = target: 5-hydroxytryptamine receptor 2A (Homo sapiens) (UniProt P28223); experiment: 5-hydroxytryptamine receptor 2A (HTR2A) small molecule antagonists, cell-based qHTS assay (AID 1963586); note: nearly all actives have a fitted effect of over 45% in size
Outline: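 Antagonist-mode intracellular calcium assay: DOI (4 nM) added after 5 min compound pre-incubation at room temperature to dye-loaded HTR2A-CHO cells. Fluorescence followed for 3 min, sampled every second.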

[16] = cAMP Responsive Elements (CRE) small molecule agonists, cell-based qHTS assay (AID 1963590); note: potency is the fitted concentration of half-maximal effect
Outline: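 Cell line: CRE-bla HEK 293T; medium DMEM/10% dialyzed FBS/0.1 mM NEAA/1 mM pyruvate/25 mM HEPES; 3 h compound exposure; beta-lactamase FRET readout after 2 h substrate loading at RT.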

[17] = cAMP Responsive Elements (CRE) small molecule antagonists, cell-based qHTS assay (AID 1963591; active = well fitted inhibition curve with a large enough effect in the signal ratio in the repeat runs, not every such curve was filed as active; the % refers to the signal ratio)
Outline: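 Inhibition of NKH477-driven (0.25 uM final) CRE-beta-lactamase signal in HEK293T cells, 3 h compound exposure at 37 °C, detected by FRET substrate fluorescence.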

[18] = target: Gonadotropin-releasing hormone receptor (Homo sapiens) (UniProt P30968); experiment: Human gonadotropin-releasing hormone receptor (GnRHR) small molecule agonists, calcium flux assay in GnRHR-HEK293 cells (AID 1920063); note: nearly all actives have a fitted effect of over 35% in size
Gonadotropin-releasing hormone receptor (Homo sapiens), sequence (P30968 whole entry, looked up): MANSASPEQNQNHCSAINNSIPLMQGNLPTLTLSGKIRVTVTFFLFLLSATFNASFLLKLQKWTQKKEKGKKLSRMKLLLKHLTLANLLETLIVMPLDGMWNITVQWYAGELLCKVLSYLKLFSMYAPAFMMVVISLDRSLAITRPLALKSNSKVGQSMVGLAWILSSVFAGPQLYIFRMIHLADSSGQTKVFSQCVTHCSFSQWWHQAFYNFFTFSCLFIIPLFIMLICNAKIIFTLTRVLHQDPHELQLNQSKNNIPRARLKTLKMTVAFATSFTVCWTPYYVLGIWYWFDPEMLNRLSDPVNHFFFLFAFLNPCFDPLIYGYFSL
Outline: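 Fluorescence kinetics (480 nm excitation, 540 nm emission; 3 min, 1 s steps) report calcium mobilisation in human GnRHR-HEK293 cells in agonist mode. Dye incubation: 1 h, 37 C.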

[19] = G protein-coupled receptor (GPCR) small molecule agonists, calcium flux assay: HEK293 wild type cell line counter screen (AID 1920065)
Outline: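 Readout: fluorescence at 480 nm excitation/540 nm emission, sampled at 1 s intervals for 3 min. Cells had been cultured 18 h, then dye-loaded 1 h at 37 C before compound or ATP addition.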

[20] = target: D(2) dopamine receptor (Homo sapiens) (UniProt P14416); experiment: Dopamine D2 receptor (DRD2) small molecule antagonists, cell-based qHTS assay (AID 1963595; active = well fitted inhibition curve with a large enough effect in the signal ratio in the repeat runs, with a control signal flat; the % refers to the signal ratio; note: potency is the fitted concentration of half-maximal effect)
Outline: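 DRD2-HEK293; 0.1 mM Ro20-1724; cpd 10 min RT; NKH477 200 nM + quinpirole 12 nM, 30 min RT; HTRF cAMP (cAMP-d2/anti-cAMP cryptate), 665/620 nm ratio after 1 h.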
% is set by controls: 0 for no effect and ±100 for the full control effect.

CCCCCCOC(=O)c1ccc(O)cc1
19.4 µM (active) and inactive: Potency [1]
inactive: Potency [2] | Potency [3] | Potency [4] | Potency [5] | Potency [6] | Potency [7] | Potency [8] | Potency [9] | Potency [10] | Potency [11] | Potency [12] | Potency [13] | Potency [14]

O=C(/C=C/c1ccccc1)NCCO
active: Potency [9] 21.3 µM
inactive: Potency [1] | Potency [2] | Potency [5] | Potency [6] | Potency [7] | Potency [15] | Potency [10] | Potency [11] | Potency [16] | Potency [17] | Potency [12] | Potency [13] | Potency [14]

CC(=O)[C@H]1[C@H](C#N)C[C@H]2[C@@H]3CC=C4C[C@@H](O)CC[C@]4(C)[C@H]3CC[C@@]21C
inactive: Potency [18] | Potency [2] | Potency [19] | Potency [3] | Potency [4] | Potency [5] | Potency [6] | Potency [7] | Potency [8] | Potency [16] | Potency [12] | Potency [14]

CC[C@H]1OC(=O)[C@H](C)[C@@H](O[C@H]2C[C@@](C)(OC)[C@@H](O)[C@H](C)O2)[C@H](C)[C@@H](O[C@@H]2O[C@H](C)C[C@H](N(C)C)[C@H]2O)[C@](C)(O)C[C@@H](C)CN(C)[C@H](C)[C@@H](O)[C@]1(C)O
inactive: Potency [18] | Potency [2] | Potency [19] | Potency [3] | Potency [4] | Potency [5] | Potency [6] | Potency [7] | Potency [8] | Potency [16] | Potency [12] | Potency [13] | Potency [14]

COc1cc2c(cc1OC)-c1cc(=Nc3c(C)cc(C)cc3C)n(C)c(=O)n1CC2
active: Potency [16] 4.22 µM | Potency [20] 15 µM
inactive: Potency [18] | Potency [2] | Potency [19] | Potency [3] | Potency [4] | Potency [6] | Potency [7] | Potency [8] | Potency [9] | Potency [11] | Potency [12] | Potency [14]

SCCc1cnccn1
inactive: Potency [18] | Potency [2] | Potency [19] | Potency [3] | Potency [4] | Potency [5] | Potency [7] | Potency [8] | Potency [15] | Potency [9] | Potency [10] | Potency [11] | Potency [16] | Potency [12] | Potency [13] | Potency [14] | Potency [20]

O=C(O)O
inactive: activity change [18] 1.69% [at 5.22 µM, stronger effect = higher value] | activation [2] 0.0823% [at 6.97 µM] | activation [19] -0.66% [at 5.23 µM] | activation [3] -14.9% [at 5.99 µM] | activation [4] -6.42% [at 5.99 µM] | activity change, negative = cytotoxicity [5] -18.2% [at 5.99 µM] | activity change, negative = cytotoxicity [7] 11.6% [at 5.99 µM] | activation [8] -4.58% [at 5.99 µM] | activity, negative = inhibition [15] 11.9% [at 5.62 µM] | activity, negative = inhibition [10] -13.8% [at 5.58 µM] | activation [11] -0.0976% [at 6.97 µM] | activation [16] 2.15% [at 8.39 µM] | activity change, negative = inhibition [17] -6.17% [at 8.39 µM] | activity change, negative = inhibition [12] -4.62% [at 8.39 µM] | activation [14] -1.72% [at 8.39 µM] | activity change, negative = inhibition [20] 0.0808% [at 8.38 µM]
